# Assay results as given in PubChem BioAssay (NCATS).
# Inconclusive results are not listed. Active and inactive are the calls of the source. Unless noted, calls come from the whole dose curve.
# Legend:
# [1] = qHTS drug screen for cell cycle checkpoint inhibitors in PARPi-resistant BRCA-mutant ovarian cancer cell lines. (AID 1963452); conditions: PEO1/OlaR viability, CellTiter-Glo luminescence, 96 h, stronger effect = lower value
# In short: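 PEO1, PEO4 and PEO1/OlaR ovarian cancer cells, 600 per well, exposed 96 h at 37C to a dilution series. Viability read by CellTiter-Glo luminescence, normalized to DMSO and empty wells; activity summarized as Z-AUC.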
# [2] = qHTS for identification of novel therapeutic agents for treatment of microphthalmiaassociated transcription factor (MiT) renal cell carcinoma (RCC) (AID 1963991); conditions: CellTiter-Glo, 48 h, stronger effect = lower value
# In short: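 Curves over 11 concentrations were fitted to CellTiter-Glo luminescence, scaled between empty wells (0%) and DMSO (100%) viability. Cells were UOK109, UOK124 and UOK145 TFE3-fusion RCC lines at 500/well, exposed 48 hours at 37 C.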
# [3] = Dual reporter qHTS for agonist of Pregnane X Receptor (hPXR) against the NCATS DSHEA and TCM libraries: Fluorescence readout (AID 1920058; active = well fitted curve in the direction sought with a large enough effect; an effect the other way counts as inactive or inconclusive; note: 0% is about no effect); conditions: PXR dual reporter cells; series mostly up to 40 µM
# In short: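 hPXR-Luc HepG2 cells, 2000/well in charcoal-stripped serum, attached 5 h, dosed for ~24 h at 37 °C. Fluorescence read is CellTiter-Fluor viability (Ex/Em 405/540 nm); rifampicin positive, tetraoctyl ammonium bromide (92 µM) cytotoxicity controls.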
# [4] = biological target: Nuclear receptor subfamily 1 group I member 2 (Homo sapiens) (UniProt O75469); experiment: Dual reporter qHTS for agonist of Pregnane X Receptor (hPXR) against the NCATS DSHEA and TCM libraries: Luminescence readout (AID 1920059; active = well fitted curve in the direction sought with a large enough effect; an effect the other way counts as inactive or inconclusive; note: 0% is about no effect); conditions: hPXR dual reporter cells, luciferase luminescence agonist; series mostly up to 40 µM
# In short: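 hPXR-Luc HepG2 cells, 2000/well in 5% charcoal-stripped FBS medium, attached 5 h, then exposed 24 h at 37C to compounds. Viability by CellTiter-Fluor, then luciferase luminescence with ONE-Glo.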
# [5] = biological target: Nuclear receptor subfamily 1 group I member 2 (Homo sapiens) (UniProt O75469); experiment: Dual reporter qHTS for antagonist of Pregnane X Receptor (hPXR) against the NCATS DSHEA and TCM libraries: Luminescence Readout (AID 1920060; active = well fitted curve in the direction sought with a large enough effect; an effect the other way counts as inactive or inconclusive;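 note: HepG2 cells carrying hPXR luciferase reporter stimulated with rifampicin at 2 µM; 0% is about no effect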); conditions: hPXR dual reporter cells, luciferase luminescence, antagonist mode; series mostly up to 40 µM
# In short: (§1)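 In antagonist mode, 2 uM rifampicin was added to hPXR-Luc HepG2 cells alongside test substances, incubated 24 h at 37 C; luminescence gave reporter activity, and CellTiter-Fluor fluorescence (405/540 nm) gave viability.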
# [6] = Dual reporter qHTS for antagonist of Pregnane X Receptor (hPXR) against the NCATS DSHEA and TCM libraries: Fluorescence Readout (AID 1920061; active = well fitted curve in the direction sought with a large enough effect; an effect the other way counts as inactive or inconclusive; note: 0% is about no effect); conditions: PXR dual reporter cells, antagonist mode; series mostly up to 40 µM
# In short: as §1
# [7] = qHTS profiling for inhibitors of Plasmodium falciparum proliferation (AID 504749; active = well fitted curve in the direction sought with a large enough effect; an effect the other way counts as inactive or inconclusive;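 note: 0% = DMSO vehicle and full inhibition = artemisinin control; nearly all actives have a fitted effect of over 60% in size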); conditions: P. falciparum in erythrocytes, SYBR Green DNA, 72 h, at 28.7 µM (top of the series)
# In short: (§2)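 P. falciparum-infected erythrocytes (0.3% parasitemia, 2.5% hematocrit) incubated with compound 72 h at 37 C, 5% CO2. Parasite DNA detected by SYBR Green after lysis, overnight at room temperature; normalised to 0.29 uM artemisinin and DMSO.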
# 3D7 = experiment: as above; conditions: P. falciparum in erythrocytes, SYBR Green DNA, 72 h; series mostly up to 28.7 µM
# In short: as §2
# 7G8 = experiment: as above; conditions: P. falciparum in erythrocytes, SYBR Green DNA, 72 h; series mostly up to 28.7 µM
# In short: as §2
# AA1029 = experiment: as above; conditions: P. falciparum in erythrocytes, SYBR Green DNA, 72 h; series mostly up to 28.7 µM
# In short: as §2
# [8] = measured here: PEO1 parental Z-AUC
# [9] = TFE3-RCC UOK109 viability, measured here: UOK109 Z-AUC
# [10] = TFE3-RCC viability, measured here: UOK124 Z-AUC
# [11] = TFE3-RCC viability, measured here: UOK145 Z-AUC
# Chain of Nuclear receptor subfamily 1 group I member 2 (Homo sapiens) (O75469 whole entry, looked up): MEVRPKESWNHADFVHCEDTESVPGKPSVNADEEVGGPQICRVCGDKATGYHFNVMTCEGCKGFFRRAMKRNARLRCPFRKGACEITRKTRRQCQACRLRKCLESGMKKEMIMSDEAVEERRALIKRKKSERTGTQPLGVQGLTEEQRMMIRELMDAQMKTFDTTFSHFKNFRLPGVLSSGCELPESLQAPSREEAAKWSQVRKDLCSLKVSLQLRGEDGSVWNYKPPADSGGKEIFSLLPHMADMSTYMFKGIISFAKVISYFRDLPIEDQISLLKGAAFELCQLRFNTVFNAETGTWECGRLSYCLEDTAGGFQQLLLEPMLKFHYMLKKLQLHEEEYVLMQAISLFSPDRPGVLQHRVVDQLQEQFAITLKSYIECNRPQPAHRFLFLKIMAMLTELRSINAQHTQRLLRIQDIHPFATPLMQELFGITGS
compound,measurement,setting,value
Cc1c(-c2ccc(O)cc2)n(Cc2ccc(OCCN3CCCCCC3)cc2)c2ccc(O)cc12,Z-AUC,[1],1.04 (inactive)
same,Z-AUC,[1]; [8],0.798
same,Z-AUC,[1]; measured here: PEO4 Z-AUC,0.376
same,z-score,[2]; [9],0.552
same,z-score,[2]; [10],0.408
same,z-score,[2]; [11],0.653
O=C(O)C1CCCN(CCC=C(c2ccccc2)c2ccccc2)C1 (stereo unspecified),Z-AUC,[1],1.76 (inactive)
same,Z-AUC,[1]; [8],1.39
same,Z-AUC,[1]; measured here: PEO4 Z-AUC,1.34
NC(=O)c1ccc2[nH]ccc2c1,Z-AUC,[1],-0.236 (inactive)
same,Z-AUC,[1]; [8],-0.451
same,Z-AUC,[1]; measured here: PEO4 Z-AUC,-0.798
Cc1ccc(S(=O)(=O)N[C@@H](Cc2ccccc2)C(=O)CCl)cc1,Z-AUC,[1],1.05 (inactive)
same,Z-AUC,[1]; [8],1.44
same,Z-AUC,[1]; measured here: PEO4 Z-AUC,1.24
O=S(=O)(c1cccc2cnccc12)N1CCCNCC1,Z-AUC,[1],-0.00128 (inactive)
same,Z-AUC,[1]; [8],-0.265
same,Z-AUC,[1]; measured here: PEO4 Z-AUC,0.443
Nc1nc(=S)c2[nH]cnc2[nH]1,Z-AUC,[1],0.0206 (inactive)
same,Z-AUC,[1]; [8],-0.887
same,Z-AUC,[1]; measured here: PEO4 Z-AUC,-1.01
CC(C)C1CCC(C(=O)N[C@H](Cc2ccccc2)C(=O)O)CC1 (stereo partly specified),Z-AUC,[1],1.31 (inactive)
same,Z-AUC,[1]; [8],1.43
same,Z-AUC,[1]; measured here: PEO4 Z-AUC,0.601
CCCCc1oc2ccc(NS(C)(=O)=O)cc2c1C(=O)c1ccc(OCCCN(CCCC)CCCC)cc1,Z-AUC,[1],0.47 (inactive)
same,Z-AUC,[1]; [8],-0.173
same,Z-AUC,[1]; measured here: PEO4 Z-AUC,-0.237
Cn1c(=O)c2c(ncn2CC(O)CO)n(C)c1=O (stereo unspecified),Z-AUC,[1],0.897 (inactive)
same,Z-AUC,[1]; [8],0.956
same,Z-AUC,[1]; measured here: PEO4 Z-AUC,0.893
same,z-score,[2]; [9],0.0441
same,z-score,[2]; [10],0.351
same,z-score,[2]; [11],0.429
CCC(=O)O[C@]1(C(=O)SCF)[C@H](C)C[C@H]2[C@@H]3C[C@H](F)C4=CC(=O)C=C[C@]4(C)[C@@]3(F)[C@@H](O)C[C@@]21C,Z-AUC,[1],-1.29 (inactive)
same,Z-AUC,[1]; [8],-0.0288
same,Z-AUC,[1]; measured here: PEO4 Z-AUC,-0.807
CC(=O)[C@H]1CC[C@H]2[C@@H]3CC=C4C[C@@H](O)CC[C@]4(C)[C@H]3CC[C@]12C,Z-AUC,[1],1.05 (inactive)
same,Z-AUC,[1]; [8],0.974
same,Z-AUC,[1]; measured here: PEO4 Z-AUC,0.706
same,z-score,[2]; [9],0.424
same,z-score,[2]; [10],0.52
same,z-score,[2]; [11],0.375
Clc1ccccc1CN1CCc2sccc2C1,Z-AUC,[1],0.114 (inactive)
same,Z-AUC,[1]; [8],0.0683
same,Z-AUC,[1]; measured here: PEO4 Z-AUC,0.329
COc1cc2nc(N3CCCN(C)CC3)nc(NC3CCN(Cc4ccccc4)CC3)c2cc1OC,Z-AUC,[1],0.899 (inactive)
same,Z-AUC,[1]; [8],0.933
same,Z-AUC,[1]; measured here: PEO4 Z-AUC,0.922
CC(C(=O)O)c1ccc2c(c1)CC(=O)c1ccccc1S2 (stereo unspecified),Z-AUC,[1],1.18 (inactive)
same,Z-AUC,[1]; [8],0.703
same,Z-AUC,[1]; measured here: PEO4 Z-AUC,0.789
O=C(O)c1cccnc1,outcome,[3],inactive
same,outcome,[4],inactive
same,outcome,[5],inactive
same,outcome,[6],inactive
same,Z-AUC,[1],0.136 (inactive)
same,Z-AUC,[1]; [8],-0.782
same,Z-AUC,[1]; measured here: PEO4 Z-AUC,-0.146
COc1cc2ncnc(Nc3cccc(Cl)c3)c2cc1OC,Z-AUC,[1],0.0605 (inactive)
same,Z-AUC,[1]; [8],0.96
same,Z-AUC,[1]; measured here: PEO4 Z-AUC,0.239
OCc1ccc(-c2nn(Cc3ccccc3)c3ccccc23)o1,Z-AUC,[1],0.562 (inactive)
same,Z-AUC,[1]; [8],1.06
same,Z-AUC,[1]; measured here: PEO4 Z-AUC,0.997
N[C@@H](Cc1ccc(O)c(O)c1)C(=O)O,Z-AUC,[1],-0.0147 (inactive)
same,Z-AUC,[1]; [8],0.128
same,Z-AUC,[1]; measured here: PEO4 Z-AUC,0.735
same,z-score,[2]; [9],0.912
same,z-score,[2]; [10],0.453
same,z-score,[2]; [11],0.282
CCOCC(O)COc1ccc(NC(=O)CC[S+](C)C)cc1 (stereo unspecified),Z-AUC,[1],0.72 (inactive)
same,Z-AUC,[1]; [8],0.893
same,Z-AUC,[1]; measured here: PEO4 Z-AUC,1.15
same,z-score,[2]; [9],0.123
same,z-score,[2]; [10],0.296
same,z-score,[2]; [11],0.104
same,"activity, negative = inhibition",[7]; parasite line A,8.74% (inactive)
same,"activity, negative = inhibition",[7]; parasite line B,4.77% (inactive)
same,Potency,3D7,inactive
same,Potency,7G8,inactive
same,Potency,AA1029,inactive
